The full ranking holds about 68,000 sequences; the median of “fluorescence intensity (a.u.)” is about 9,100, and the highest 2% start at about 16,000. The full list was thinned out, with the highest values kept by preference.

Sequence of OsWRKY34 (Q0JBA9 entry or part of it): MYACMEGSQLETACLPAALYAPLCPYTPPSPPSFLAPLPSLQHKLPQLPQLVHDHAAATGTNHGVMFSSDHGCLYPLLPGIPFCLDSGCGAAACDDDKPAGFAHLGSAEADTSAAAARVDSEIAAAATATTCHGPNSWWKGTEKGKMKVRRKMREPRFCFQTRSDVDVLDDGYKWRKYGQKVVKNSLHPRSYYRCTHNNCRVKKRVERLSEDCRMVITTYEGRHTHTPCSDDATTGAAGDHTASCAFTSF

The assay deals with OsWRKY34 (Oryza sativa, UniProt Q0JBA9 1-250). Put plainly: protein-binding microarray (RPBM); PBS, 2% BSA, 51.3 ng/ul salmon testes DNA, 50 uM zinc acetate, 200 nM TF, 25 C, 1 h; high values mean tight binding. The settings on record: protein: recombinant; tags: N-terminal polyhistidine and DsRed monomer fusion (pET32a); label: CyDye5-dUTP incorporated in the synthesized complementary strand; 3' TTTTT single-stranded linker to array surface; dsDNA, one strand shown. In a few lines:
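Using Ni–NTA, transcription factors fused N-terminally to polyhistidine and DsRed were purified after expression in E. coli BL21-CodonPlus. These were incubated at 200 nM with a blocked, double-stranded custom Agilent array for 1 h at 25 °C in a buffer containing 50 µM zinc acetate, and the array was washed. The binding signal is per-feature fluorescence intensity (arbitrary units) on an Axon 4000B scanner.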
Turning to “AACATTTATTTCCATATCTTCATATATGGTTCCATATGAACGGAGTCACCTAGTGCAG”, the binding signal is 8400 fluorescence intensity (a.u.).
Then “GGAAAAGAACACCGGTCCATTTTGCAACTATTGTGAAGTTCGGAGTCACCTAGTGCAG”, with 8220 fluorescence intensity (a.u.); and “CGGCTCGGCTCGGCTCGCGCGGCGGCGGCGGCGGGGCGGCCGGAGTCACCTAGTGCAG”, with 8890 fluorescence intensity (a.u.); and “GCCTCCGCCGCCGCCGCCGCCCGCCGGCCATCTCCGTCGACGGAGTCACCTAGTGCAG”, with 13900 fluorescence intensity (a.u.).
The same measure for “CATGTCCAACTTTAATTGTTCGTCTTTTTTTTGAAAAAACCGGAGTCACCTAGTGCAG”: 8630 fluorescence intensity (a.u.); for “GGTTTTTTTCCCGCTTATCCCACTTCTAGTCTATCTTTTTCGGAGTCACCTAGTGCAG”: 19300 fluorescence intensity (a.u.).
Then “TTGGTTGGTTGGTTGGTGTTTTGAGGCTTGGGTCGGCTTACGGAGTCACCTAGTGCAG”, with 17100 fluorescence intensity (a.u.); and “GCCTCGCCTCGCCGCCGGCGGCCACCGTCTCCGCCGCCTCCGGAGTCACCTAGTGCAG”, with 8800 fluorescence intensity (a.u.); and “CCGCCGCTTCCTCGCCACCGCCGCTGCCGCCGCCACTTCCCGGAGTCACCTAGTGCAG”, with 19400 fluorescence intensity (a.u.).
Take “GGTGGGTGTGTGCTTGTTTCGGCGTGTGATTTGGGCGGAGCGGAGTCACCTAGTGCAG”: the binding signal is 16500 fluorescence intensity (a.u.).
In the case of “ATCGCTGGCTTATCATACTCTATTATACCTGCTCTAAGGACGGAGTCACCTAGTGCAG”, the binding signal is 10000 fluorescence intensity (a.u.).
As for “ACAACTCACTCTCTTCATTTTCCATTCTCGTGCTTTTCAACGGAGTCACCTAGTGCAG”, the binding signal is 16600 fluorescence intensity (a.u.).
As for “CTTTTTTTTGGTTTGCCGTGTGGTGGGTTTCGGGTCCGCGCGGAGTCACCTAGTGCAG”, the binding signal is 14500 fluorescence intensity (a.u.).
Then “GTGGCGTCAAAGTATTGAGGGCGGGGATGCGGCCACCGTACGGAGTCACCTAGTGCAG”, with 8640 fluorescence intensity (a.u.); and “GTGAAGCGATCTGTATTGGTGGAGGGGAGGGGAGGGGATGCGGAGTCACCTAGTGCAG”, with 24000 fluorescence intensity (a.u.); and “ATTTTCCTTGATTTTTTTTGTGTGTTTGGGAATTGGGATACGGAGTCACCTAGTGCAG”, with 12600 fluorescence intensity (a.u.).
Turning to “GTCGTGGGCGGGAGGTGGTGGTGGTGGTGCTGCTGCATTGCGGAGTCACCTAGTGCAG”, the binding signal is 11600 fluorescence intensity (a.u.).
For the sequence “AAACGTCAAAAGACTCAAAACCCAAAACCCGCGTGCTGACCGGAGTCACCTAGTGCAG”, the binding signal was 8030 fluorescence intensity (a.u.).
Consider “AAGATTTGCTGGGAGGGTGGGGTGGGGATTAGTCCCTAAACGGAGTCACCTAGTGCAG”, for which the binding signal was 24500 fluorescence intensity (a.u.).
Turning to “CGTCGAGTATCTGTATCTCTAAGCATTTCTTGTTGACTTTCGGAGTCACCTAGTGCAG”, the binding signal is 10600 fluorescence intensity (a.u.).
Then “GGGTGGCGTCCTGTTGTCATCTTTTATCCCTCTTGAATTCCGGAGTCACCTAGTGCAG”, with 21500 fluorescence intensity (a.u.).
Consider “GTTGGGGAGAAGGGGTGGTAAAATTTCTGGTATTATGGTTCGGAGTCACCTAGTGCAG”, for which the binding signal was 11700 fluorescence intensity (a.u.).
The same measure for “AGTGTTGACCAGCTTTGACCACCTTACCCAACTCCTTGTGCGGAGTCACCTAGTGCAG”: 17200 fluorescence intensity (a.u.); for “GCCCTTTTCACGGTTTTTCCTGATCTTTCTGGGCTTTCTCCGGAGTCACCTAGTGCAG”: 18800 fluorescence intensity (a.u.).
“ACAAATTTGTAGCCCGCTGCTCTTCTCTCTCATCTTTTATCGGAGTCACCTAGTGCAG”: the binding signal is 9220 fluorescence intensity (a.u.).
Then “CTCCTTTTGCGCTGCTTCTCCTCGCCGCCACCGTGTAGCGCGGAGTCACCTAGTGCAG”, with 8230 fluorescence intensity (a.u.).
Then “GTTGGGGAGCGCGGCGGGGCGTCGGAGGAGTTGACAGGAGCGGAGTCACCTAGTGCAG”, with 8910 fluorescence intensity (a.u.).
The same measure for “GTCCAGGTTGGTTTTCATGGGTCGAGTGGCATCAGATGGGCGGAGTCACCTAGTGCAG”: 10100 fluorescence intensity (a.u.); for “ACCTGACTAGCAAGCAACAATCATGTAACTTTTCACCTTTCGGAGTCACCTAGTGCAG”: 8070 fluorescence intensity (a.u.).
For “GTGGGTTGGGGTCGGCGAGGGATCCGGGCGGCGGGGTATGCGGAGTCACCTAGTGCAG”, the binding signal was 14000 fluorescence intensity (a.u.).
The same measure for “GAGAGAGGAAGAACAGTACGTGTCTAGGGGCATTTTGGTACGGAGTCACCTAGTGCAG”: 9700 fluorescence intensity (a.u.); for “GGAGAGGAGTGAGGAGGGATTGTGAGGTGGGGTCGGGGTGCGGAGTCACCTAGTGCAG”: 9030 fluorescence intensity (a.u.); for “CCTTGTCTGTACTCTCTCTACTTTCCACCTCTATCCGCCTCGGAGTCACCTAGTGCAG”: 9420 fluorescence intensity (a.u.).
Then “CCGCCCTTAGACAGGCCCCGCCTCCGCCTCCGCGCCCACCCGGAGTCACCTAGTGCAG”, with 27800 fluorescence intensity (a.u.).
Turning to “GTAGATGTAGTAGCTAGCTTTTGTTAATTTCAACGTTCCACGGAGTCACCTAGTGCAG”, the binding signal was 8380 fluorescence intensity (a.u.).
“CGGCTAAACTCCCACGTGAACCAGACGCTGCACCAAAAACCGGAGTCACCTAGTGCAG”: the binding signal was 8430 fluorescence intensity (a.u.).
“CCGCGCATTTTTTTGGTTCGAAATTCCTTTGCTAAGCAAACGGAGTCACCTAGTGCAG”: the binding signal was 8380 fluorescence intensity (a.u.).
The same measure for “TCCTCTCCCACCAATCCTTTGATCCATTCATCCCAACTTCCGGAGTCACCTAGTGCAG”: 9340 fluorescence intensity (a.u.); for “CACTTTTTCATGGATTTTTACTTATTTAATGATTTTTTATCGGAGTCACCTAGTGCAG”: 8240 fluorescence intensity (a.u.).
Then “AGAACTAGAAGACCACACGCTGTCTCACTTGTTGCAAAATCGGAGTCACCTAGTGCAG”, with 8050 fluorescence intensity (a.u.).
The same measure for “GCACCAACCATCTCACCCGTCCGACGTGGCAGCAGCAACCCGGAGTCACCTAGTGCAG”: 8770 fluorescence intensity (a.u.); for “ATTGGGGCGGCGGTGGCGGGCTAGGGTTTCGTAGATTCGACGGAGTCACCTAGTGCAG”: 9960 fluorescence intensity (a.u.).

For the origin of these results see paper PMC7819943, “Rice protein-binding microarrays: a tool to detect cis-acting elements near promoter regions in rice”.
